TDP1 cell noCPT – qHTS for Inhibitors of human tyrosyl-DNA phosphodiesterase 1 (TDP1): qHTS in cells in absence of CPT; DT40 Tdp1-/- hTDP1 cells, no CPT, ATP luminescence, 48 h; Potency, µM (series often up to 46.2 µM), without a hit: at the top dose activity change, negative = growth inhibition, actives largely listed as inhibitors; hit rate 15% among 420,000; note: % is set by controls: 0 for no effect and ±100 for the full control effect; nearly all actives have a fitted effect of over 55% in size
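A cellular qHTS used chicken DT40 cells lacking endogenous Tdp1 but carrying stably transfected human TDP1. Compounds were applied without camptothecin, and cell growth kinetics were judged by ATP-dependent luminescence after ≥48 hr.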
TDP1 block – inhibitors of human tyrosyl-DNA phosphodiesterase TDP1 | hit rate 0.28% among 350,000 | Q9NUW8 | Potency, µM (doses to about 130 µM), without a hit: top-dose activity change, negative = inhibition, most hits filed as inhibitors | recombinant TDP1, AlphaScreen DNA substrate cleavage; note: % is set by controls: 0 for no effect and ±100 for the full control effect; nearly all actives have a fitted effect of over 40% in size
Target sequence (Q9NUW8 whole entry, looked up): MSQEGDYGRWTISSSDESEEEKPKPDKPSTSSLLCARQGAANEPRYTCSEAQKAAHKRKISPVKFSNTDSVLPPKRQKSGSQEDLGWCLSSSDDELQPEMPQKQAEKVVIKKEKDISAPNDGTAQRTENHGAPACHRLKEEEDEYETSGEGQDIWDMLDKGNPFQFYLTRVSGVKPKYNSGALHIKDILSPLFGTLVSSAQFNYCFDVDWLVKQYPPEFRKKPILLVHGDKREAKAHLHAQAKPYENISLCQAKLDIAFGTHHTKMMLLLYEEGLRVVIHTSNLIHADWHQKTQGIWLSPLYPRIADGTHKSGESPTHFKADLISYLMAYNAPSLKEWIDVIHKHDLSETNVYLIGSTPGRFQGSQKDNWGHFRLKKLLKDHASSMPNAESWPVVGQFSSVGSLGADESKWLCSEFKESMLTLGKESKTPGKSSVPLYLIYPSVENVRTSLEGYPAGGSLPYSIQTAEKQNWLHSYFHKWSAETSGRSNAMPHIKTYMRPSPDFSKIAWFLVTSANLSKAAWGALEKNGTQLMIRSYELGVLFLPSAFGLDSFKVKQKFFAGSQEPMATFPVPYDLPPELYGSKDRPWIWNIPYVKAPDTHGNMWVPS
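Enzyme-compound mixtures sat 15 min at room temperature, followed by a 5 min reaction with 15 nM final substrate and 10 min with AlphaScreen beads. Recombinant human Tdp1 was used at 1 nM final.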
TDP1 cell CPT – growth inhibition of DT40 Tdp1-/-;hTDP1 cells with camptothecin (screen for TDP1 inhibitors) | AID 686979 | hit rate 12% among 420,000 | chicken DT40 Tdp1-/-;hTDP1 cells + 20 nM CPT, ATP luminescence, 48 h | Potency, µM (top dose mostly 46.2 µM), for inactives: at the top dose activity change, negative = growth inhibition, hits mostly inhibitors; note: % is set by controls: 0 for no effect and ±100 for the full control effect; nearly all actives have a fitted effect of over 55% in size
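Chicken DT40 Tdp1-/- cells stably complemented with human TDP1 were seeded at 400 cells/well in medium containing 20 nM camptothecin, exposed to pin-transferred compounds, and grown at 37 °C for at least 48 hr. Viability was read as ATP luminescence.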
ClpP mod – qHTS Assay for Activators of ClpP; hit rate 1.9% among 340,000; purified B. subtilis ClpP, FRET peptide cleavage, 20 min; ATP-dependent Clp protease proteolytic subunit (Bacillus subtilis (strain 168)), P80244; AID 651965, 2013; Potency, µM (titrated, usually from 57.5 µM), for the others: at the top dose activity change, negative = active; active = well fitted falling curve with a large enough effect; inconclusive = small, poorly fitted or top-dose-only effect; inactive = no such curve, though single readings can be large or run the other way; note: the source files actives as falling curves though it sought activators and does not explain the sign; nearly all actives have a fitted effect of over 65% in size
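FRET quenching reversal measured ClpP activation: 10 microg/mL B. subtilis ClpP at pH 8 with the FRET-FV decapeptide, read at 430 nm after 320 nm excitation. The 20-min minus 0-min signal was scaled between DMSO/no-enzyme wells and ADEP (5.8 microM final).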
* hit, by the source's call; ? = inconclusive; . = no result given; [ ] = another dose, or the depositor's remark. An excerpt weighted towards active compounds, which were near 17% of everything screened. Unless noted, calls come from the whole dose curve; as a rule, active = well fitted curve in the direction sought with a large enough effect; inconclusive = small, poorly fitted or top-dose-only effect, or another doubt; inactive = no such curve, though single readings can be large; an effect the other way counts as inactive or inconclusive. Potency is the fitted concentration of half-maximal effect.

SMILES	TDP1 cell noCPT	TDP1 block	TDP1 cell CPT	ClpP mod
CCCN(CC1CC1)c1cc2c(c3c1ccn3C)C1CCC2O1 (stereo unspecified)	10.3µM*	.	14.6µM*	-13.1%
COc1ccccc1C(CNC(=O)c1ccc(C)c(S(=O)(=O)N2CCCCC2)c1)N1CCCC1 (stereo unspecified)	-21.5%	0.6%	-15.1%	.
Cn1c2cc(S(C)=O)sc2c2cnn(Cc3ccccc3F)c(=O)c21 (stereo unspecified)	.	1.3%	.	.
Cc1ccc(S(=O)(=O)NCCc2cc3ccc(C)c(C)c3[nH]c2=O)cc1	18.4µM*	11.4%	?	.
COc1ccc(CN(C(=O)c2oc3ccccc3c2C)C2CCS(=O)(=O)C2)cc1 (stereo unspecified)	?	3.3%	-0.9%	-20.9%
CC1Cc2nc(SCC(=O)N3CCCC3)n(C)c(=O)c2S1 (stereo unspecified)	4.2%	7.2%	-1.8%	0.6%
COc1ccc(-c2cc3c(c4c2ccn4C)C2CCC3O2)cn1 (stereo unspecified)	16.4µM*	.	18.4µM*	5.2%
COc1ccccc1CNC(=O)CCNS(=O)(=O)c1ccc2c(c1)oc(=O)n2C	-1.3%	1.4%	-6.0%	-1.9%
O=C(O)c1ccc(-n2ncc(Cl)c(Cl)c2=O)cc1	5.8µM*	.	6.51µM*	-1.6%
COc1ccc(OC)c(S(=O)(=O)Oc2ccc(N)c3ccccc23)c1	23.1µM*	.	?	-0.2%
CCc1c(C2(O)CCCCC2)[nH]c2ccc(C(F)(F)F)cc12	?	.	18.4µM*	-21.0%
O=C(NCCc1ccccn1)c1ccc(OC2CCN(CCc3ccccc3)CC2)cc1	-4.4%	0.1%	-14.4%	1.0%
COc1ccc(C2(OC)Oc3cc(OC)ccc3C(=O)C2(O)OC)cc1 (stereo unspecified)	?	.	23.1µM*	31.6µM*
Cc1nc(Cc2nnc(SCC(=O)N3CC(=O)Nc4ccccc43)o2)cs1	-19.6%	?	-0.1%	.
Cc1cccn2cc(CCNS(=O)(=O)c3ccc4c(c3)OCCO4)nc12	-13.7%	1.0%	-17.5%	-10.4%
COc1ccccc1-c1cc(C(=O)N/N=C/c2ccc(C)o2)c2ccccc2n1	?	4.8%	?	0.1%
O=C(Nc1ccc2[nH]c(=O)[nH]c2c1)c1ccc([N+](=O)[O-])o1	-19.1%	-18.8%	?	-3.8%
COc1cccc(C(=O)N2CCN(C(=O)COc3ccc4ccccc4c3)CC2)c1	?	.	-62.5%	.
COc1cc(C#Cc2c(-c3cncn3C)n(C)c3ccc(-c4cc(OC)c(OC)c(OC)c4)cc23)cc(OC)c1	16.4µM*	5.5%	20.6µM*	3.7%
COc1cccc(/C=C2/Sc3ccc(C(=O)NCCN4CCCC4)cc3NC2=O)c1	?	6.5%	16.4µM*	-1.3%
O=C(COCc1cc(-c2cccs2)on1)N1CCN(c2ccccc2)CC1	?	-2.5%	?	-3.1%
CCN1CCOC(=O)C1CC(=O)Nc1cc(Cl)ccc1OC (stereo unspecified)	2.59µM*	-0.6%	4.61µM*	-15.3%
Cc1ccc(C(=O)NC(C)c2ccc3c(c2)OCO3)s1 (stereo unspecified)	16.4µM*	4.7%	13µM*	1.3%
Cc1ccc(-n2nc(C(=O)N3CCOCC3)cc2-c2ccc(Cl)cc2)cc1	?	-1.1%	?	-0.3%
CCOC(=O)c1c(NC(=O)CSc2n[nH]c(N)n2)sc(CC)c1C	-2.1%	6.2%	-18.2%	-12.0%
SMILES	TDP1 cell noCPT	TDP1 block	TDP1 cell CPT	ClpP mod
O=C(OCC(=O)N1CCc2ccccc21)[C@@H]1CC(O)CN1S(=O)(=O)c1ccccc1[N+](=O)[O-] (stereo partly specified)	18.4µM*	0.2%	20.6µM*	1.7%
CCN1C(=NCCCCO)N[C@@H](c2cccc(C(F)(F)F)c2)C(C(=O)OC)=C1C	-19.6%	.	?	-0.2%
CCOC(=O)N/N=C/c1ccc(OCCSc2ccc(Cl)cc2)c(OC)c1	25.9µM*	2.7%	14.6µM*	?
COc1cc2c(c(OC)c1OC)-c1c(cc3c(c1OC)OCO3)C[C@@H](C)[C@](C)(O)C2	?	.	9.4%	.
CCOC(=O)c1c(NC(=O)C2C3C=CC(C3)C2(C)C(=O)O)sc2c1CCCC2 (stereo unspecified)	18.4µM*	?	13µM*	?
Cc1ccc(OCC(=O)N(c2ccccn2)C2CCCCC2)c(C)c1	?	3.5%	?	-1.4%
COc1cc(C=O)ccc1OCCSc1ccc(Cl)cc1	-13.7%	-12.4%	-13.1%	-2.0%
CSc1nc2cc(S(=O)(=O)N3CCCCC3)ccc2s1	23.1µM*	1.4%	?	.
C/C(=N\Nc1nnc(-c2ccccc2)c(-c2ccccc2)n1)c1cccc([N+](=O)[O-])c1	8.2µM*	5.8%	7.31µM*	-0.7%
NC(=S)N/N=C/c1ccc(-c2cc(Cl)ccc2Cl)o1	3.26µM*	5.3%	2.59µM*	-12.8%
CCn1c(CSc2nc3ccccc3[nH]2)nc2cc(C(=O)O)ccc21	-30.1%	1.0%	-6.3%	35.5µM*
CCN1CCN(Cc2c(O)ccc3c2O/C(=C\c2ccccc2)C3=O)CC1	-17.7%	4.6%	-22.5%	.
COC(=O)[C@]1(CC(C)C)N[C@H](c2ccc(-c3ccc(Cl)c(Cl)c3)cc2)[C@@H]2C(=O)N(C)C(=O)[C@@H]21	18.4µM*	-0.5%	?	-7.8%
Cc1ccc(CN(C(=O)COc2cccc([N+](=O)[O-])c2)c2ccccn2)o1	?	3.6%	?	-0.1%
O=C(N/N=C/c1cc2ccccc2nc1Cl)[C@H]1C[C@@H]1c1ccccc1	16.4µM*	-2.7%	20.6µM*	-12.4%
O=c1c2ccccc2oc2cc(-c3ccc4[nH]ccc4c3)ccc12	2.06µM*	.	1.84µM*	-2.8%
COc1ccc(OC)c(-c2cc(Cl)c3c(c2)CC(CNC(=O)c2cccnc2SC)O3)c1 (stereo unspecified)	?	.	3.5%[9.04 µM]	.
COc1ccccc1-c1noc(-c2ccc(N3CCOCC3)c([N+](=O)[O-])c2)n1	13µM*	2.9%	20.6µM*	0.1%
Cc1cc(C)c2nc(NC3=NCN(CCN4CCOCC4)CN3)nc(C)c2c1	.	1.9%	.	.
Cc1cc(C)n(C(=O)/C(C#N)=N/Nc2cc(Cl)cc(Cl)c2)n1	2.59µM*	10.8%	3.26µM*	-1.0%
CCCCC[C@@H](C)N1C[C@H](COCc2ccccc2)Oc2cc(N3CCC[C@H]3C(N)=O)ccc2S1(=O)=O	6.51µM*	.	2.91µM*	?
CC1(NC(=O)/C=C/c2nc3ccccc3s2)CCS(=O)(=O)C1 (stereo unspecified)	-3.1%	-1.2%	4.9%	-26.8%
Cc1ccc(-c2nc(CS(=O)(=O)CC(=O)NCCc3ccccc3)c(C)o2)cc1	-20.7%	1.2%	-0.7%	-7.8%
O=c1cc(-c2ccccc2)c2ccc3c(c2o1)CN(Cc1cccc(Cl)c1)CO3	?	7.4%	?	-29.3%
CC(C)(C)C1CCC2(CC1)C(C#N)=C(SCC(=O)Nc1ccccc1)NC(=O)C2C#N (stereo unspecified)	?	1.0%	16.4µM*	-2.9%
COc1ccc(-c2csc3nc(-c4ccccc4C)oc(=O)c23)cc1OC	-28.5%	-2.1%	-28.0%	-1.1%

Screens (PubChem)
